# According to PubChem BioAssay (NCATS):
# Inconclusive results are not listed. Where a call stands in place of a potency, no number is given. The source made the active and inactive calls. The call rests on the fitted dose curve; in most records, active means well fitted inhibition curve with a large enough effect; inconclusive means small, poorly fitted or top-dose-only effect; inactive means no such curve, though single readings can be large or run the other way.
# Test: S16 Schwann cell PMP22 intronic element firefly luciferase assay (AID 624032); further: nearly all actives have a fitted effect of over 30% in size
# Details: S16 rat Schwann cells, PMP22 element FLuc, 24 h; series mostly up to 57.5 µM
# In short: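 Rat S16 Schwann cells stably carrying a PMP22 intronic element-driven Fluc reporter were seeded overnight, then exposed to compounds for 24 h at 37 °C. Luminescence was normalized to PTC124 (positive control) and DMSO (0% activity).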
# Potency means the concentration at half of the fitted maximal effect.
row,Structure (SMILES),Potency
1,CCCCCC(C)N (configuration not stated),inactive
2,Cc1c(C)c2c(c(C)c1OC(=O)c1cccnc1)CC[C@@](C)(CCC[C@H](C)CCC[C@H](C)CCCC(C)C)O2,inactive
3,Cc1cccc(C(=O)O)c1O,inactive
4,CC(=O)Oc1cccc(C)c1,inactive
5,CCOC(N)=O,inactive
6,CCOC(=O)[C@H](CCc1ccccc1)N[C@@H](C)C(=O)N1CCC[C@H]1C(=O)O,14.4 nM (active)
7,O=C(O)c1ccccc1C(=O)Nc1ccc(S(=O)(=O)Nc2nccs2)cc1,inactive
8,O=c1[nH]c(=O)c2ccccc2o1,inactive
9,C[C@H]1COc2c(C3(N)CC3)c(F)cc3c(=O)c(C(=O)O)cn1c23,inactive
10,COC(=O)c1cccnc1,inactive
11,Cc1c(NC(C)C)c(=O)n(-c2ccccc2)n1C,inactive
12,Cn1c(=O)c2c(ncn2CCO)n(C)c1=O,inactive
13,COc1ccc(C(=O)NCc2ccc(OCCN(C)C)cc2)cc1OC,inactive
14,COC(=O)c1ccccc1C(=O)c1ccc(OCCN2CCCCC2)cc1,inactive
15,O=C(Cn1ccnc1[N+](=O)[O-])NCCO,inactive
16,NS(=O)(=O)c1cc(-c2nn[nH]n2)c(NCc2cccs2)cc1Cl,inactive

row,Structure (SMILES),Potency
1,O=C(O)CNC(=O)c1ccccc1I,inactive
2,CCN(CC)CCc1nc(-c2ccccc2)no1,inactive
3,O=C(/C=C/c1ccccc1)OCc1ccccc1,inactive
4,CC(CN(C)C)C(C)(O)Cc1ccc(Cl)cc1 (configuration not stated),inactive
5,O=c1[nH]c2cc(C(F)(F)F)c(N3CCOCC3)cc2n(CP(=O)(O)O)c1=O,inactive
6,CCCCCCCC(=O)OCC(O)CO (configuration not stated),inactive
7,Cc1[nH]c(C)c(Cl)c(=O)c1Cl,inactive
8,O=C1CC[C@@H](C(=O)O)N1,inactive
9,CC(C(=O)O)c1ccc2c(c1)Cc1cccnc1O2 (configuration not stated),inactive
10,Nc1ccncc1N,inactive
11,CCOc1ccc(C(=O)OCCN(CC)CC)cc1,inactive
12,Cc1cc(C)c(NC(=O)CN(CC(=O)O)CC(=O)O)c(C)c1Br,inactive
13,CN(C(=O)c1c(O)c2ccccc2n(C)c1=O)c1ccccc1,inactive
14,Cc1onc(-c2ccccc2)c1-c1ccc(S(N)(=O)=O)cc1,inactive
15,Nc1ncnc(Nc2ccccc2)n1,inactive
16,CC(=O)NCc1c(I)c(NC(C)=O)c(I)c(C(=O)O)c1I,inactive
